The target of assay [1] is T1, Mitogen-activated protein kinase 12 (Homo sapiens) (UniProt P53778).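 Further: values are averaged p38gamma kinase inhibition readings, compounds tested at 1 µM.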
T1 sequence (whole entry): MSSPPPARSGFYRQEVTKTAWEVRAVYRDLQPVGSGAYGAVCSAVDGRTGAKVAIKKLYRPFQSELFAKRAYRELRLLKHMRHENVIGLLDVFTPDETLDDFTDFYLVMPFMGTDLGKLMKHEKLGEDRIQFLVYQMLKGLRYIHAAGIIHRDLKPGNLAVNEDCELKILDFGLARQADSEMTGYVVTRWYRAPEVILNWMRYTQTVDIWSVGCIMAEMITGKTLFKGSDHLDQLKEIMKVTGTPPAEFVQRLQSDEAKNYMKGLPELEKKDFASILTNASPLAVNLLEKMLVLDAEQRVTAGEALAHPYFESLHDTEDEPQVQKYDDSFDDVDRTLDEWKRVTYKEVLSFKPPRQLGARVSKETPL
To be noted: at 1 µM.

In assay [2] the target is SRSF protein kinase 1 (Homo sapiens) (UniProt Q96SB4). To be noted: at 0.1 µM.
Assay [3] shares this target. To be noted: at 1 µM.
For assay [4], the target named is Phosphatidylinositol 4,5-bisphosphate 3-kinase catalytic subunit alpha isoform (Homo sapiens) (UniProt P42336). Conditions: at 0.1 µM.
Assay [5] has the same target. Conditions: at 1 µM.
Assay [6] has as its target T2, Phosphatidylinositol 4,5-bisphosphate 3-kinase catalytic subunit delta isoform (Homo sapiens) (UniProt O00329).
T2 sequence (whole entry): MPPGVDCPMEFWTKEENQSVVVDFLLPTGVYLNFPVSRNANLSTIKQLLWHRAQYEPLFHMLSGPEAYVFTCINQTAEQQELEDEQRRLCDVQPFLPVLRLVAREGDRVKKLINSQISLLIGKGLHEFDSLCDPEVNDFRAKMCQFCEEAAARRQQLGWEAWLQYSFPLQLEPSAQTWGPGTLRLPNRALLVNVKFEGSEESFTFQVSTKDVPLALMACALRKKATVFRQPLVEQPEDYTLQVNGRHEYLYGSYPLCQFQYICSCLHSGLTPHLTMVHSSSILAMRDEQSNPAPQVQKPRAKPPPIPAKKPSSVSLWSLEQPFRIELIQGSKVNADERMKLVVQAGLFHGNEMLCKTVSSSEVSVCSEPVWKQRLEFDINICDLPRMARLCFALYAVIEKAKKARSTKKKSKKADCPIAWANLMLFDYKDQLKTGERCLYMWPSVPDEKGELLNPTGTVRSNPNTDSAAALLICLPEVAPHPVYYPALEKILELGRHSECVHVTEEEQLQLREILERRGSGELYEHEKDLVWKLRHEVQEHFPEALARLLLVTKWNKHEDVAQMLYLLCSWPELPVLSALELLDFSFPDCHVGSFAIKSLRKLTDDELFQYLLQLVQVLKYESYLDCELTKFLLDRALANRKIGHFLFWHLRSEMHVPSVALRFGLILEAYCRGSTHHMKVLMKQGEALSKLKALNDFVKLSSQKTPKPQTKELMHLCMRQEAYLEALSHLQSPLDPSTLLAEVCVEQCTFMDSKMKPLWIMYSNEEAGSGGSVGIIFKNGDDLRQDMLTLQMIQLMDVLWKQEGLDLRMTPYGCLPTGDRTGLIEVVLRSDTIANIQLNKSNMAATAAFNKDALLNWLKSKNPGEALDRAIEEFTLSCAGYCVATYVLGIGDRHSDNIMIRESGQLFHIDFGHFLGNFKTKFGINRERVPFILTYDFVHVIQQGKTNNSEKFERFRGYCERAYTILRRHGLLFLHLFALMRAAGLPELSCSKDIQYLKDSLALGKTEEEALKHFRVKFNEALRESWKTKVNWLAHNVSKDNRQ
Conditions: at 0.1 µM.

The target in assay [7] is T2, Phosphatidylinositol 4,5-bisphosphate 3-kinase catalytic subunit delta isoform (Homo sapiens). Conditions: at 1 µM.
Assay [8] concerns the target Phosphatidylinositol 4-kinase beta (Homo sapiens) (UniProt Q9UBF8). To be noted: at 0.1 µM.
Assay [9] shares this target. To be noted: at 1 µM.
Assay [10] concerns the target Sphingosine kinase 1 (Homo sapiens) (UniProt Q9NYA1). To be noted: at 0.1 µM.
For assay [11] the target is unchanged. To be noted: at 1 µM.
Assay [12] addresses T3, Sphingosine kinase 2 (Homo sapiens) (UniProt Q9NRA0).
T3 sequence (whole entry): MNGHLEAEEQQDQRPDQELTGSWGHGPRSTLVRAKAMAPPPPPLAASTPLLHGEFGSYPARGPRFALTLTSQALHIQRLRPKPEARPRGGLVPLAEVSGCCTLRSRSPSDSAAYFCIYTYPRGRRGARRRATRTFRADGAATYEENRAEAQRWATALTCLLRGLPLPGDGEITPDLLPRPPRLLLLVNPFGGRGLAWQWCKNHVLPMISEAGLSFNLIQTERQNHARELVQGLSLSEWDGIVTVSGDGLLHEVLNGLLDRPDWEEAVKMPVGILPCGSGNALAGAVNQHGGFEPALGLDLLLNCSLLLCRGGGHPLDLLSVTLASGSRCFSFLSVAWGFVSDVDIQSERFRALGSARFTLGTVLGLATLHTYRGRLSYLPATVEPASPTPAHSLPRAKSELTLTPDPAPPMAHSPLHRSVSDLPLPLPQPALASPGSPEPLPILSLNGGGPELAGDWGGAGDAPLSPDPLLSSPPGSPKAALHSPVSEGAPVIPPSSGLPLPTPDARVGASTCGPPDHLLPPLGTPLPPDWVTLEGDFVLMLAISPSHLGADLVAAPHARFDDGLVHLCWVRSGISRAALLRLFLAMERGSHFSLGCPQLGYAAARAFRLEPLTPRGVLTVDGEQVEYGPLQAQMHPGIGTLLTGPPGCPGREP
Conditions: at 0.1 µM.

Assay [13] deals with T3, Sphingosine kinase 2 (Homo sapiens). To be noted: at 1 µM.
The target of assay [14] is Casein kinase II subunit alpha (Homo sapiens) (UniProt P68400). To be noted: at 0.1 µM.
The target is the same in assay [15]. Conditions: at 1 µM.
In assay [16] the target is T4, Inhibitor of nuclear factor kappa-B kinase subunit alpha (Homo sapiens) (UniProt O15111).
T4 sequence (whole entry): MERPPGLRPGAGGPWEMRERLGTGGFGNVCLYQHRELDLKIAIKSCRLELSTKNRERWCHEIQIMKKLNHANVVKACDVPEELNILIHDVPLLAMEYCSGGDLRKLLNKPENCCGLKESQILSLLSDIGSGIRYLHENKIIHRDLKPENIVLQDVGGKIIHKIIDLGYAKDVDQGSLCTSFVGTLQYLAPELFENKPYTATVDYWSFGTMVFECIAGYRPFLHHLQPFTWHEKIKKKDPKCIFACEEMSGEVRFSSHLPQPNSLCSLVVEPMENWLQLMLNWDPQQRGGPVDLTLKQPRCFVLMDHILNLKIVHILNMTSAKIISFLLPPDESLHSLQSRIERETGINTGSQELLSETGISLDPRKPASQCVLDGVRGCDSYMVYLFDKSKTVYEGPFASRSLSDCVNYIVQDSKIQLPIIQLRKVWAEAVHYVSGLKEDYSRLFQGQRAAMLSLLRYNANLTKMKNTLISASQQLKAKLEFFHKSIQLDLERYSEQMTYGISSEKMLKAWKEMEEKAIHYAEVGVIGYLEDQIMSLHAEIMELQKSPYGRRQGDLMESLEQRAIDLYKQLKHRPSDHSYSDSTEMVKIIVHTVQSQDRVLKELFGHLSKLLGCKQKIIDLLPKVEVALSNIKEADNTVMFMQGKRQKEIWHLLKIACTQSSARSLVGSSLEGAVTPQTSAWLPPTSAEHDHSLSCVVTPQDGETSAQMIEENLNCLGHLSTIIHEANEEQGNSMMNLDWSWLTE
To be noted: at 0.1 µM.

Assay [17] addresses T4, Inhibitor of nuclear factor kappa-B kinase subunit alpha (Homo sapiens). Conditions: at 1 µM.
In assay [18] the target is T5, Inhibitor of nuclear factor kappa-B kinase subunit beta (Homo sapiens) (UniProt O14920).
T5 sequence (whole entry): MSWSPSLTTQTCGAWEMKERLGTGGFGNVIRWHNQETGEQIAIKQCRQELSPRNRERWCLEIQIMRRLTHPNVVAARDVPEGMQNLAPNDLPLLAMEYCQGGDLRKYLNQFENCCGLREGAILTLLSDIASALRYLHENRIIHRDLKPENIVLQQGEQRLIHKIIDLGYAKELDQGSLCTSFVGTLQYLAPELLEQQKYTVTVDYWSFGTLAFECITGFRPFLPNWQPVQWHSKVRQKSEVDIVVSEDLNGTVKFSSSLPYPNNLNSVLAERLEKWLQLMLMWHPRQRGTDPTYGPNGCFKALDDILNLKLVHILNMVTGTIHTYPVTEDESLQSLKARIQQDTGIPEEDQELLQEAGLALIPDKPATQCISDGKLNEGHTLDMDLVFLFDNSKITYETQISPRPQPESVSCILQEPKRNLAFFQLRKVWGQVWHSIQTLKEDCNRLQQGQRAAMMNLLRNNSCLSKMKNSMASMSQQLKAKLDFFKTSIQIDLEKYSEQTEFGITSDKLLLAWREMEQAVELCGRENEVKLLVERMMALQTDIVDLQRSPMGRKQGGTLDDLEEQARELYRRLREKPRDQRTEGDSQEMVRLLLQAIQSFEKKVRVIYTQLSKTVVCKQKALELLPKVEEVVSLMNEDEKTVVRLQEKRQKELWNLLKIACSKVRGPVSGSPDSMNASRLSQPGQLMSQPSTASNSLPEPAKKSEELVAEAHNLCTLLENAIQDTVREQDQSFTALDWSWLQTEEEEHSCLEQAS
To be noted: at 0.1 µM.

In assay [19] the target is T5, Inhibitor of nuclear factor kappa-B kinase subunit beta (Homo sapiens). To be noted: at 1 µM.
Assay [20] addresses T6, Inhibitor of nuclear factor kappa-B kinase subunit epsilon (Homo sapiens) (UniProt Q14164).
T6 sequence (whole entry): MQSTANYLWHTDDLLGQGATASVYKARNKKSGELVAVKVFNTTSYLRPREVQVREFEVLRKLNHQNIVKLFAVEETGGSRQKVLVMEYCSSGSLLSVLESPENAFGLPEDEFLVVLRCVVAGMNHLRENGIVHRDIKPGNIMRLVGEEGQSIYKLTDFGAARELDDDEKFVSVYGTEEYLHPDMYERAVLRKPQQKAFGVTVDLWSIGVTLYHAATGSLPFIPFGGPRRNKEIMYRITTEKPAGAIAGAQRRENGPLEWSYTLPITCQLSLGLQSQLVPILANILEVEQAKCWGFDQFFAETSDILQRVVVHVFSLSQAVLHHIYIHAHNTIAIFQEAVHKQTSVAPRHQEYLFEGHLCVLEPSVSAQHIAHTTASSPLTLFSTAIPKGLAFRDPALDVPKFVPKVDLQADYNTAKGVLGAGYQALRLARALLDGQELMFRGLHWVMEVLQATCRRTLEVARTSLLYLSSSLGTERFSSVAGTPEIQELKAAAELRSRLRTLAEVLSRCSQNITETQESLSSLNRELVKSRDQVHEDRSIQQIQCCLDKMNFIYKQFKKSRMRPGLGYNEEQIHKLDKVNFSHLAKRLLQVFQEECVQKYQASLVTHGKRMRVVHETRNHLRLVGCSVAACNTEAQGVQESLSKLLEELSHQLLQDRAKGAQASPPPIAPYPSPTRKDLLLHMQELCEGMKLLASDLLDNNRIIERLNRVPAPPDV
Conditions: at 0.1 µM.

Values joined by “and” are separate entries in the source; they are usually repeats but may differ in a detail not shown here. Equal entries are not always repeated.

Phosphatidylinositol 4,5-bisphosphate 3-kinase catalytic subunit alpha isoform (Homo sapiens), sequence (P42336 whole entry, canonical isoform): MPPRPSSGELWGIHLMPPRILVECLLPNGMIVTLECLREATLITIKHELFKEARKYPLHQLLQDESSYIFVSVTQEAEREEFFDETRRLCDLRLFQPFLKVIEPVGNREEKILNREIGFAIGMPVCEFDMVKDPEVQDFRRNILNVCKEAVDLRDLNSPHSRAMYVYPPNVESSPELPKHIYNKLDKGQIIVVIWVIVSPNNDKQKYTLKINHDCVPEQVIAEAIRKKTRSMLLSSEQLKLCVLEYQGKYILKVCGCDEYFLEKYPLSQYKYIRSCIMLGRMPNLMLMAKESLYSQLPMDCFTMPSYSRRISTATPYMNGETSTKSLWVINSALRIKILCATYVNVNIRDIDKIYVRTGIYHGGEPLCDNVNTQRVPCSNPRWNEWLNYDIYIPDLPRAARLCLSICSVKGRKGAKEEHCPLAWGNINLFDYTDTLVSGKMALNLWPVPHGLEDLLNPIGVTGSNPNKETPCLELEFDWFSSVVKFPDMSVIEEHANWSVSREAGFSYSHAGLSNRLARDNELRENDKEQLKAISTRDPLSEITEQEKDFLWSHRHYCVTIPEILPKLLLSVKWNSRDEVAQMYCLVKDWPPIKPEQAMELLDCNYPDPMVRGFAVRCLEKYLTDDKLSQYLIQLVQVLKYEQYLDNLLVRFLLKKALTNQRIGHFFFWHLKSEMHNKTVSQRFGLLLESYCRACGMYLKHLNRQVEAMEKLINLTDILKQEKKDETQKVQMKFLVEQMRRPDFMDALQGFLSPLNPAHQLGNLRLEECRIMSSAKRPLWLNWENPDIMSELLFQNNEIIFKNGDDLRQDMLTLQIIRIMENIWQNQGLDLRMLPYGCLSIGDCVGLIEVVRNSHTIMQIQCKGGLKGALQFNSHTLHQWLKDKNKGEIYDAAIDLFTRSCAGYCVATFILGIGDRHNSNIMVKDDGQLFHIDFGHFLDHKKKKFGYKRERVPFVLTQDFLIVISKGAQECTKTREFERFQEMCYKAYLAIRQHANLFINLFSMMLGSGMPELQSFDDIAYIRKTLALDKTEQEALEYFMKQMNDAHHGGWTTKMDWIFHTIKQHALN
Sphingosine kinase 1 (Homo sapiens), sequence (Q9NYA1 whole entry): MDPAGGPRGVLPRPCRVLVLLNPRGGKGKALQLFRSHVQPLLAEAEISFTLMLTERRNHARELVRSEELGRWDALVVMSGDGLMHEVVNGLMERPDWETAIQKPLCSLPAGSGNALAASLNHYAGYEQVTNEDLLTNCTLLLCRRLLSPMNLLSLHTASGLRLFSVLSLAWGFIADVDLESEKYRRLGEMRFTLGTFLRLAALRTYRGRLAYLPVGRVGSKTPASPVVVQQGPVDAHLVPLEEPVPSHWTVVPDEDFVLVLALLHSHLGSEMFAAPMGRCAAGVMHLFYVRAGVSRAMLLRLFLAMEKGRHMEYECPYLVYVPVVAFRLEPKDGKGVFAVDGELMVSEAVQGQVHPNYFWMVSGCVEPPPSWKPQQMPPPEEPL
Casein kinase II subunit alpha (Homo sapiens), sequence (P68400 whole entry, looked up): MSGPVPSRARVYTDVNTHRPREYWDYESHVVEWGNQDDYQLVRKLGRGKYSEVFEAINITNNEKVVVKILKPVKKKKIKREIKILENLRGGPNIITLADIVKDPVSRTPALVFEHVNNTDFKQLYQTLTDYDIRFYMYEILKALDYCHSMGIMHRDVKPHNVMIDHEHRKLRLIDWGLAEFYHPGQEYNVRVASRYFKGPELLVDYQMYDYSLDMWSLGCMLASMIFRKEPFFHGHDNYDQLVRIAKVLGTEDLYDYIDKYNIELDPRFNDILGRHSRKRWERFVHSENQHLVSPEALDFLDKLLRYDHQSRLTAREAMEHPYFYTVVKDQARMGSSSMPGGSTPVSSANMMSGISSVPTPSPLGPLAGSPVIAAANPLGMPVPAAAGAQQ
Phosphatidylinositol 4-kinase beta (Homo sapiens), sequence (Q9UBF8 2-816 limits assumed): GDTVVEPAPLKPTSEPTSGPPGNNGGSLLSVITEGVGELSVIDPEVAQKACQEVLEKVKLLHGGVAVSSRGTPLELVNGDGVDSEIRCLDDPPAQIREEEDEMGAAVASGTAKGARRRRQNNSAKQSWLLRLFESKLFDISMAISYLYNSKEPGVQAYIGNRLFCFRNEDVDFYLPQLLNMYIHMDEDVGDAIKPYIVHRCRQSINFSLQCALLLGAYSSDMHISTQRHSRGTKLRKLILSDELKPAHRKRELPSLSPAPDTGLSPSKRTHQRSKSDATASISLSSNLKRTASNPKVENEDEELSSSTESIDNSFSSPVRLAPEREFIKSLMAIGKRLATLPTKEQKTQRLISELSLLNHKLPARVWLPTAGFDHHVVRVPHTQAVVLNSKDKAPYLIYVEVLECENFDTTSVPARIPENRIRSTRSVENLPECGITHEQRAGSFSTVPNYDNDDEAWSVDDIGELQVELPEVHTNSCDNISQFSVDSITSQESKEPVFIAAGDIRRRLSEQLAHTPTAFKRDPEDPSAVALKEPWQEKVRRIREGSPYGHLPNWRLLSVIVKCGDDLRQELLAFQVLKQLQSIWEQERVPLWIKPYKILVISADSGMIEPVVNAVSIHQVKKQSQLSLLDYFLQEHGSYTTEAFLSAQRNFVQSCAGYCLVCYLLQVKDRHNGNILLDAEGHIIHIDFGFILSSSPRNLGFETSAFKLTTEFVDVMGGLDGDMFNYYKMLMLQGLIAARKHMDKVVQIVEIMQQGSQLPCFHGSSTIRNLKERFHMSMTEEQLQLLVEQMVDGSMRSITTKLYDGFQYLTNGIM
SRSF protein kinase 1 (Homo sapiens), sequence (Q96SB4 whole entry): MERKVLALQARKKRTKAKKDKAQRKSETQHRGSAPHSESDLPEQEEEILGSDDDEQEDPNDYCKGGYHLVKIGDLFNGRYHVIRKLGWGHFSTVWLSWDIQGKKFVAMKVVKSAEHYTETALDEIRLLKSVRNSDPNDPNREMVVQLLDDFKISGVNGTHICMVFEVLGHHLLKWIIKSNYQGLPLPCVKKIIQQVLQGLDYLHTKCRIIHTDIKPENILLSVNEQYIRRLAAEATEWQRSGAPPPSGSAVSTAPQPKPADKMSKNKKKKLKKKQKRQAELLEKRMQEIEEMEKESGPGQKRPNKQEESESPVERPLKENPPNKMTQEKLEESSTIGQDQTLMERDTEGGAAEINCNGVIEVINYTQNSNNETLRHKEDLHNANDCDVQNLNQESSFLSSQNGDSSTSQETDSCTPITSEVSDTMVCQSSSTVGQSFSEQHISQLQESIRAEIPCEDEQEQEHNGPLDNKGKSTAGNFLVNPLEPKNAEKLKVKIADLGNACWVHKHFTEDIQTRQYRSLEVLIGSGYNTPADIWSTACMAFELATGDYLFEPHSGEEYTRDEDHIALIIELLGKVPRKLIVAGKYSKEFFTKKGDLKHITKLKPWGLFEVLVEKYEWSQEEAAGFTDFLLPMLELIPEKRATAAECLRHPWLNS

In the case of `CCS(=O)(=O)c1ccc(OC)c(Nc2ncc(-c3cccc(C(C)=O)c3)o2)c1`, the inhibition (usually the change of the read-out against control, counted positive when it falls) in [1] is 1.14%; in assay [2], -0.6%; in assay [3], 4.89%; in [4], 2.7%; in assay [5], 1.8%; in assay [6], 0.22%. Further, the inhibition in assay [7] was -1.96%; in assay [8] it was 2.44%; in assay [9], -1.58%; in assay [10], 13.1%; in assay [11], -2.18%; in [12] it was 0.25%. For the same compound, the inhibition in [13] was 0.73%; in assay [14] it was 6.61%; in assay [15], 21.6%; in [16], -1.71%; in [17] it was -1.11%; in assay [18], 5.35%. Besides, the inhibition in assay [19] came out at 5.04%; in [20] it was 6.89%.

Turning to `Nc1nonc1-c1nc2cnccc2n1C1CC1`, the inhibition in [1] was 3.34% and 3.65%; in [2], -1.33% and -0.52%; in assay [3], -1.72% and -0.89%; in assay [4] it was 2.95% and 6.82%; in [5], 3.77% and 8%; in assay [6], 1.84% and 8.17%. Also, the inhibition in assay [7] is 2.3% and 9.78%; in assay [8] it was 0.74% and 1.33%; in assay [9], -6.41% and 0.29%; in assay [10], -1.72% and 0.56%; in [11], -2.58% and -3.16%; in assay [12], 0.27% and 0.67%. Besides, the inhibition in assay [13] was 0.49% and 1.53%; in assay [14], 1.54% and 1.55%; in assay [15] it was 1.9% and 1.11%; in [16], 6.14% and 3.82%; in [17], 1.6% and 3.39%; in assay [18] it was 4.31% and 2.15%. Also, the inhibition was 1.3% and 3.29% in assay [19]; 3.18% and 3.84% in [20].

Consider `COc1cc2c(cc1Nc1nc(Nc3cccc(F)c3C(N)=O)c3cc[nH]c3n1)N(C(=O)CN1CCN(C(C)C)CC1)CC2`, for which the inhibition was 2.81% in assay [1]; -3.13% in assay [2]; -1.66% in assay [3]; 0.54% in [4]; 0.15% in assay [5]; -1.97% in assay [6]. The inhibition in [7] was -0.26%; in assay [8] it was -0.22%; in assay [9], 0.87%; in [10], 0.42%; in assay [11], 1.21%; in assay [12] it was -0.45%. In addition, the inhibition in assay [13] was -0.67%; in assay [14] it was 6.72%; in assay [15] it was 10.1%; in [16], 2.84%; in assay [17], 4.05%; in assay [18] it was 5.51%. For the same compound, the inhibition in assay [19] is 1.47%; in assay [20] it was 3.12%.

For the origin of these results see ChEMBL document CHEMBL1961873, “Compounds: GSK PKIS; Assays: Nanosyn kinase panel” (2012).
